Assay results as given in PubChem BioAssay.
Several values for one entry are separate records, joined by “and”; a condition that tells them apart may be missing. Equal entries are not always repeated. Activity calls are given as the source filed them. Unless noted, no rule for the calls is given here.

Tests used:
[1] = kinase inhibitors against Plasmodium liver-stage infection, cell-based, known kinase inhibitor set, luminescence, hepatoma host viability (AID 624392); conditions: Plasmodium liver stage in hepatoma cells, luciferase luminescence, concentration not given here; liver cell % of control: measured here: host liver cell viability; parasite % of control: stronger effect = lower value;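 also: infected cells incubated roughly two days before readout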
[2] = modulators of glucocorticoid suppression of NF-kB, cell-based, luciferase, IL-1B stimulus, dexamethasone (AID 624486); conditions: NF-kB luciferase reporter, IL-1B + dexamethasone, luminescence; percent of negative control (+Dex): actives lie on both sides, concentration not given here; z-score: measured here: IL-1B alone, no Dex;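 as to percent of negative control (+Dex): 100% = mean signal of vehicle control wells on the plate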
[3] = kinase inhibitors altering Pseudomonas killing of worms, whole organism (AID 651566);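 also: tested at 14 µM; sign flipped so higher z means a lower ratio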; conditions: C. elegans killed by P. aeruginosa, survival ratio
[4] = activators of macrophage pro-inflammatory response, cell-based, murine, luminescence (AID 652131); conditions: murine macrophage pro-inflammatory reporter, stronger effect = higher value
[5] = biological target: Cellular tumor antigen p53 (Homo sapiens) (UniProt P04637); assay: kinase inhibitors altering GFP-p53 stability in HPV16-positive cells, imaging, known kinase inhibitor set, EGFP/DsRed ratio (AID 1053116); conditions: stronger effect = higher value; EGFP object count: measured here: GFP-p53 positive objects count;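 also: cells exposed to compounds for 24 h at 37 °C before reading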
Cellular tumor antigen p53 (Homo sapiens), sequence (P04637 whole entry, looked up): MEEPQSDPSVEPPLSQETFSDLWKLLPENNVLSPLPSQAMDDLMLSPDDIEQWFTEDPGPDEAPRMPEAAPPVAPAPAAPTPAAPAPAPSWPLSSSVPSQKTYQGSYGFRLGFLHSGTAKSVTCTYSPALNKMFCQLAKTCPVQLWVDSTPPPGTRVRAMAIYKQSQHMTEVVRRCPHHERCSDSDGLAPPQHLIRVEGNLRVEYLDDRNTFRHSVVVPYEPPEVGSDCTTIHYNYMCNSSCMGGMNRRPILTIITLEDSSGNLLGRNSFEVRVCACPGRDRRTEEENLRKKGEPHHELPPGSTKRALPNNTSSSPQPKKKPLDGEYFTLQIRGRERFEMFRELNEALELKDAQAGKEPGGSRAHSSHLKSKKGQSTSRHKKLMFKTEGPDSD

[6] = IRF3 reporter activation in THP-1 macrophages, cell-based, PMA-stimulated THP-1, luminescence (AID 1053176); conditions: PMA-differentiated THP-1, IRF3 reporter luminescence; stronger effect = higher value
[7] = survival rescue of mitochondrial mutant cells in low glucose, primary screen, MELAS cybrids, Rieske KO mouse fibroblasts, CellTiter-Glo (AID 1508586;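 active = mean z-score across replicates of 1.96 or higher in either the MELAS or the Rieske mutant cell line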;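 also: z relative to plate mean and SD of compound and empty wells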)
[8] = MELAS cybrid survival, CellTiter-Glo 48 h, stronger effect = higher value
[9] = Rieske KO mouse fibroblast survival, CellTiter-Glo 72 h

| Structure (SMILES) | liver cell % of control [1] | parasite % of control [1] | percent of negative control (+Dex) [2] | z-score [2] | z-score [3] | z-score [4] | EGFP object count [5] | EGFP/DsRed ratio [5] | fraction signal [6] | z-score [7, 8] | z-score [7, 9] |
| --- | --- | --- | --- | --- | --- | --- | --- | --- | --- | --- | --- |
| COc1cc(N2CCN(C(C)C)CC2)ccc1Nc1nc(Nc2ccc(F)cc2C(N)=O)c2cc[nH]c2n1 | 64.4% | 792% (inactive) | 70% (inactive) | -2.39 | 0.205 (inactive) | 0.179 (inactive) | 4 | 0.221 (inactive) | 0.001 (inactive) | 2.96 (active) | 7.03 |
| O=C(Nc1n[nH]c2nc(-c3ccco3)c(Br)cc12)C1CC1 | 109% | 102% (inactive) | 95% (inactive) | 0.68 | -0.17 (inactive) | 0.441 (inactive) | 4 | 0.447 (inactive) | -0.002 (inactive) | -1.24 (inactive) | 0.037 |
| NS(=O)(=O)c1ccc(N=Cc2c(O)[nH]c3ccc4ncsc4c23)cc1 | 60.5% and 61.1% | 165% (inactive) and 378% (inactive) | 112% (inactive) and 98.5% (inactive) | 0.655 and 0.01 | 0.515 (inactive) and 0.145 (inactive) | -1.62 (inactive) and -1.7 (inactive) | 2.5 and 4 | 0.0629 (inactive) and 0.096 (inactive) | -0.009 (inactive) and 0.0005 (inactive) | -0.336 (inactive) and 1.1 (inactive) | 0.0286 and -0.139 |
| N#Cc1cccc(Nc2ncc(-c3ccccc3)o2)c1 | 108% | 125% (inactive) | 241% (active) | 19.8 | -0.175 (inactive) | 4.37 (inactive) | 6 | 0.11 (inactive) | -0.004 (inactive) | 1.35 (inactive) | 0.0963 |
| O=C(O[C@H]1CN[C@H](C#Cc2cc3ncnc(Nc4ccc5c(ccn5Cc5cc(F)ccc5F)c4)c3s2)C1)N1CCOCC1 | 93.4% | 75.1% (inactive) | 62% (inactive) | -2.06 | 0.505 (inactive) | 2.01 (inactive) | 3 | 0.0606 (inactive) | -0.0085 (inactive) | -0.816 (inactive) | -0.0743 |
| COc1ccc(C2=C(N3CCc4ccccc43)C(=O)NC2=O)cc1 | 80.9% | 77.5% (inactive) | 84% (inactive) | -0.36 | 0.12 (inactive) | -0.139 (inactive) | 7.5 | 0.229 (inactive) | -0.0035 (inactive) | -0.15 (inactive) | -0.362 |
| Fc1cccc(COc2ccc(Nc3ncnc4sc(-c5cccs5)cc34)cc2Cl)c1 | 71.8% | 60.1% (inactive) | 92% (inactive) | 0.005 | 0.99 (inactive) | -0.373 (inactive) | 5 | 0.0533 (inactive) | -0.0045 (inactive) | -0.00271 (inactive) | -0.496 |
| c1cc(-c2cnn3nc(N4CCOCC4)ccc23)nc(NC2CC2)n1 | 147% | 177% (inactive) | 59.5% (inactive) | -2.65 | -0.225 (inactive) | -1.49 (inactive) | 3.5 | 0.0725 (inactive) | -0.008 (inactive) | 0.731 (inactive) | -0.389 |
| Clc1ccc(CNc2nccc(-c3cnn4ncccc34)n2)cc1 | 78.2% | 176% (inactive) | 26.5% (active) | -7.22 | 0.125 (inactive) | -1.14 (inactive) | 1 | 0.0281 (inactive) | 0 (inactive) | 0.484 (inactive) | -0.266 |
| N#Cc1c(NC(=O)CN2CCOCC2)sc2c1CCCC2 | 105% | 134% (inactive) | 98% (inactive) | -0.1 | 0.4 (inactive) | 0.254 (inactive) | 3.5 | 0.0894 (inactive) | 0.0015 (inactive) | -0.581 (inactive) | -0.17 |
| Fc1ccc(-c2cc(C3CNNC3c3ccccn3)ccn2)cc1 (configuration not stated) | 162% | 60.9% (inactive) | 81% (inactive) | -1.07 | 0 (inactive) | -0.015 (inactive) | 3 | 0.0511 (inactive) | -0.0065 (inactive) | 0.213 (inactive) | -0.249 |
| NC(=O)c1cccc(Nc2nccc(Nc3cccc(F)c3)n2)c1 | 116% | 398% (inactive) | 208% (active) | 8.4 | 1.67 (inactive) | 0.244 (inactive) | 2 | 0.0178 (inactive) | 0.002 (inactive) | -0.778 (inactive) | -0.359 |
| O=C(O[C@H]1CN[C@H](C#Cc2cc3ncnc(Nc4ccc(Cc5ccccc5)cc4)c3s2)C1)N1CCOCC1 | 106% | 85.4% (inactive) | 88% (inactive) | -1.34 | -0.335 (inactive) | 0.302 (inactive) | 5.5 | 0.104 (inactive) | -0.006 (inactive) | -0.24 (inactive) | -0.218 |
| CNC(=O)c1cncc(/C=C/c2c(Cl)cccc2Cl)c1 | 138% | 48.1% (inactive) | 92% (inactive) | 0.3 | 0.1 (inactive) | 0.203 (inactive) | 5.5 | 0.562 (inactive) | -0.0025 (inactive) | 0.726 (inactive) | 0.293 |
| COc1ccc2cc(-c3c(-c4ccncc4)nc(-c4ccc(S(C)=O)cc4)n3C)ccc2c1 (configuration not stated) | 117% | 121% (inactive) | 93.5% (inactive) | 0.505 | -0.78 (inactive) | 0.151 (inactive) | 5 | 0.161 (inactive) | -0.0035 (inactive) | -0.944 (inactive) | -0.225 |
| CC(=O)Nc1cccc(C#Cc2cncnc2Nc2ccc(OCc3cccc(F)c3)c(Cl)c2)n1 | 82.2% | 102% (inactive) | 68% (inactive) | -2.19 | 0.02 (inactive) | 0.499 (inactive) | 6.5 | 0.198 (inactive) | -0.0035 (inactive) | 0.392 (inactive) | -0.337 |
| COc1ccc(-c2cc(C3CNNC3c3ccccn3)ccn2)cc1 (configuration not stated) | 171% | 92.3% (inactive) | 104% (inactive) | 1.42 | -0.77 (inactive) | 2.73 (inactive) | 3.5 | 0.0398 (inactive) | -0.0055 (inactive) | -0.36 (inactive) | -0.107 |
| Cc1cc(O)cc(C)c1/C=C/c1cncc(-c2nn[nH]n2)c1 | 110% | 109% (inactive) | 106% (inactive) | -0.05 | 0.305 (inactive) | 3.53 (inactive) | 4.5 | 0.0667 (inactive) | -0.004 (inactive) | -0.295 (inactive) | -0.403 |
| COc1cc(Nc2nccc(-c3cnn4ncccc34)n2)cc(OC)c1 | 132% | 14.2% (inactive) | 29% (active) | -7.79 | 0.5 (inactive) | -1.96 (inactive) | 2.5 | 0.0482 (inactive) | -0.004 (inactive) | 1.1 (inactive) | 0.69 |
| Cc1ccc2c(-c3ccnc(Nc4cccc(C(F)(F)F)c4)n3)c(-c3ccccc3)nn2n1 | 84.8% | 47.5% (inactive) | 89.5% (inactive) | -3.32 | -0.495 (inactive) | -1.57 (inactive) | 2.5 | 0.0663 (inactive) | -0.0065 (inactive) | 0.907 (inactive) | -0.257 |
| COC(=O)c1sc(-n2cnc3cc(OC)c(OC)cc32)cc1OCc1ccccc1C(F)(F)F | 103% | 126% (inactive) | 86% (inactive) | 0.12 | 0.885 (inactive) | 0.445 (inactive) | 4.5 | 0.108 (inactive) | -0.003 (inactive) | -0.644 (inactive) | 0.293 |
| CCn1c(-c2nonc2N)nc2cnc(Oc3cccc(NC(=O)c4ccc(N(C)C)cc4)c3)cc21 | 88.6% | 248% (inactive) | 96% (inactive) | -0.295 | -0.06 (inactive) | 1.22 (inactive) | 3.5 | 0.117 (inactive) | -0.0105 (inactive) | 0.0951 (inactive) | 0.0229 |
